# Measurements from PubChem BioAssay (NCI).
# Compounds without any hit were thinned out: in the full panel of roughly 79,000, 15% have a hit. Values without a mark were called inactive. Calls of active or inactive are those of the source. Cut-off read from the data, not from the text of the source: active = growth inhibition above about 70%; inactive = the rest. *1 amine or outer side, *2 acyl side, *3 side chain or, on linkers, in order; H or OH if unused. Where a SMILES comes first, the peptide text is derived from it. Bridges are numbered along the chain shown (N, C = ends). Roman numbers before positions name the chains, in order. [ ]: non-standard residue; d: D form. Actinocin(1to9) = Cc1c2oc3c(C)ccc(C(=O)[*:2])c3nc-2c(C(=O)[*:1])c(N)c1=O; NMeV = CN[CH](C(=O)O)C(C)C; Sar = CNCC(=O)O
# Key:
# [1] = NCI Yeast Anticancer Drug Screen. Data for the rad50 strain (AID 155);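 note: 0% = growth of vehicle-only cultures of the same strain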; conditions: S. cerevisiae rad50 strain growth inhibition; at 50.0 µM; active compounds read high
# How it was run: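 Relative growth inhibition (compound vs vehicle) was measured in yeast with a defined repair-gene alteration.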
# [2] = NCI Yeast Anticancer Drug Screen. Data for the mec2-1 strain (AID 157); conditions: S. cerevisiae mec2-1 strain, at 50.0 µM, active compounds read high
# How it was run: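 Yeast mec2-1 mutant treated with compound. Readout: growth inhibition vs vehicle controls.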
# [3] = NCI Yeast Anticancer Drug Screen. Data for the sgs1 mgt1 strain (AID 161);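 note: 0% = growth of cultures given vehicle only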; conditions: S. cerevisiae sgs1 mgt1 strain, at 50.0 µM, active compounds read high
# How it was run: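 Inhibition of yeast growth, normalised to vehicle-treated controls, is reported for a strain bearing genetic alterations in DNA damage repair.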
# [4] = NCI Yeast Anticancer Drug Screen. Data for the cln2 rad14 strain (AID 165);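 note: 0% = growth equal to vehicle treated cultures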; conditions: S. cerevisiae cln2 rad14 strain, at 50.0 µM, active compounds read high
# How it was run: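 cln2 rad14 yeast strain; compound exposure; growth inhibition read vs vehicle controls.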
# [5] = NCI Yeast Anticancer Drug Screen. Data for the bub3 strain (AID 167); conditions: S. cerevisiae bub3 mutant strain, at 50.0 µM, active compounds read high
# How it was run: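 Screening used yeast with an engineered genetic alteration affecting cell cycle control. Compound-exposed cultures were compared with vehicle cultures, and reduced growth was taken as inhibition.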
# [6] = NCI Yeast Anticancer Drug Screen. Data for the mlh1 rad18 strain (AID 175); conditions: S. cerevisiae mlh1 rad18 strain growth inhibition; at 50.0 µM; active compounds read high
# How it was run: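 Yeast w/ defined DNA-repair lesions; compound exposure; growth vs vehicle controls → % inhibition.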
SMILES,growth inhibition [1],growth inhibition [2],growth inhibition [3],growth inhibition [4],growth inhibition [5],growth inhibition [6]
[CH3][Sn]([CH3])([n]1cnc(N)nc1=O)[n]1cnc(N)nc1=O,4.75%,0%,-10.3%,-1.45%,-2.55%,-60.4%
C[As+](C)(C)c1ccc(Br)c([N+](=O)[O-])c1,7.6%,-0.85%,-6%,-13.2%,-1.3%,10.9%
S=C(N=Nc1ccccc1)NNc1ccccc1.[Cu+2],-17.4%,-28.8%,-30%,1.8%,5.75%,-15.2%
NC(C/C=C/P(=O)(O)O)C(=O)O (configuration not stated),-20.4%,-17.1%,-14.8%,13.2%,19.9%,-33%
CC12CCC(OC3OC(CO)C(O)C(O)C3O)C=C1CCC1C2CCC2(C)C(c3ccc(=O)oc3)CCC12 (configuration not stated),62.5%,60%,46.3%,35.2%,61.2%,45.6%
CC(C)(C)c1ccc2c(cc[n+]3ccccc23)c1,-9.05%,-6.85%,2.05%,4.05%,2.35%,-11.9%
O[C@H](c1ccccc1)[C@@H](c1ccccc1)N1CCCCC1,-9.85%,-11.9%,-3.65%,-28%,41.9%,-11.6%
CC1=CC23C(COC(=O)C24CO4)C(C(=O)O)=CC3C1C (configuration not stated),-22.8%,-19.7%,-13.3%,27%,-8.95%,-5.7%
COC(=O)C1C(OC(=O)c2ccccc2)CC2CCC1N2C(N)=O (configuration not stated),-12.6%,-0.75%,-8.05%,-23%,-15.9%,3.3%
O=S1(=O)OCCO1,-3.5%,-9%,-3.8%,-27.4%,-5.55%,7.9%
O=C(O)C1C2c3ccccc3C(c3ccccc32)C1C(=O)NCC1CC1 (configuration not stated),51.5%,7.55%,10.4%,13.6%,21.4%,24.2%
COc1cc(C=O)cc(OC)c1OC,1.45%,-10.6%,5.25%,-14.1%,-7.1%,-20.1%
O=C(CI)NCCNC(=O)CI,11.1%,16.2%,21.4%,20.6%,10.6%,39.5%
CCC(Cl)COP(=O)(OCC(Cl)CC)C(CC)OP(=S)(OCC(Cl)CC)OCC(Cl)CC (configuration not stated),16.6%,11.3%,65.7%,94.8% (active),57.5%,20.9%
C=CCNCC(O)c1ccccc1 (configuration not stated),13.5%,-14.2%,-11.8%,6.7%,6.5%,4.6%
CP1(=S)CCC2=C1CCc1cc(O)ccc12 (configuration not stated),14.4%,-31.8%,0.4%,-29.8%,-3.65%,21.4%
CC(Cc1ccc(Cl)cc1Cl)NO (configuration not stated),15.7%,-12.2%,-15.9%,-25.6%,-43.2%,-2.15%
CCCC[N+]1(C)CCCC1c1cccnc1 (configuration not stated),-15.5%,-7.1%,5.3%,-10.2%,-10.8%,-7.85%
CCOP(=O)(O)SP(=O)(O)OCC.[Zn+2],-13.9%,-11.8%,-7%,2.9%,-5.45%,-0.35%
"CCC(C)C1NC(=O)C(NC(=O)c2c3nc4c(C(=O)NC5C(=O)NC(C(C)C)C(=O)N6CCCC6C(=O)N(C)CC(=O)N(C)C(C(C)C)C(=O)OC5C)ccc(C)c4oc-3c(C)c(=O)c2N)C(C)OC(=O)C(C(C)C)N(C)C(=O)CN(C)C(=O)C2CCCN2C1=O (configuration not stated) (I: TIP[Sar][NMeV] / II: TVP[Sar][NMeV]; ester I:1-I:C, II:1-II:C; linker I:N-II:N via Actinocin(1to9); configuration not given here)",88% (active),92.2% (active),91.2% (active),88.3% (active),89.8% (active),85.7% (active)
C[C@H](O)CCC(=O)c1ccoc1,-5.65%,-2.6%,-22.1%,6.2%,-22.1%,-14.1%

SMILES,growth inhibition [1],growth inhibition [2],growth inhibition [3],growth inhibition [4],growth inhibition [5],growth inhibition [6]
CC(Br)C(=O)C(CCN(C)C)(c1ccccc1)c1ccccc1 (configuration not stated),17.6%,-0.05%,7.95%,-6.4%,21.8%,17.1%
OC1[C@@H]2[C@@H](O)CCCN2C[C@@H](O)[C@H]1O (some centres not stated),-53.2%,-93%,-31.9%,-20.6%,1.05%,-28.1%
CN(C)/N=C(\N)c1nnn(C)n1,-4.45%,-14.2%,-15.2%,-32.8%,-11.2%,-0.3%
CP(C)(=S)P(C)(C)=S,10.8%,6.05%,14.6%,-9.1%,3.05%,-18.5%
CN(C)CCCc1c[nH]c2ccccc12,-20.4%,-6.6%,-4.85%,-7.5%,-52.5%,8.25%
[Cl][Sn]1([Cl])[CH2]CC[CH2][Sn]([Cl])([Cl])[CH2]CC[CH2]1,3.4%,34%,-13.1%,39.4%,-5.4%,27.4%
O=C(CF)Nc1ccc([N+](=O)[O-])cc1,-12.4%,-7.25%,-6.25%,-15.7%,0.2%,9.1%
CCOP(=O)(CC(=O)C1CC1)OCC,-28.8%,-20.5%,-26.2%,-21.9%,-20.9%,-43.1%
CC1CCCCN1CCCN=C(N)N[N+](=O)[O-] (configuration not stated),9.2%,-3.35%,19.2%,18.1%,18.1%,-0.8%
CC(C)(C)OP(O)(=S)OC(C)(C)C,14.5%,13.2%,15.8%,15.2%,16.1%,9.55%
CN(C)C(=O)NC(O)C(Cl)(Cl)Cl (configuration not stated),-20.4%,-8.35%,-5.45%,-21.1%,-4.25%,19.1%
Clc1ccc(C(c2ccccc2Cl)C(Cl)(Cl)Cl)cc1 (configuration not stated),-24.6%,-7.8%,1.8%,-44.6%,47.5%,12.2%
COC(=O)CN(C)P(=O)(N1CC1)N1CC1,13.4%,7.15%,-4.1%,-10.2%,-2.8%,-10.1%
CCOP(=O)(CC(N)=O)OCC,-4.9%,9.8%,3.5%,0.1%,13.8%,-11.8%
COc1ccc2c(c1OC)C13CCN(C)C(C2)C12C=CC(=O)C3c1c(OC)ccc(OC)c12 (configuration not stated),37.4%,6.95%,24.2%,18.8%,4.2%,27.2%
CCCCOCCOP(=O)(OCCOCCCC)OCCOCCCC,7.85%,-15.2%,2%,-14.8%,-39%,-28.4%
CCC1CN1CCC(=O)Nc1ccccc1 (configuration not stated),-2.8%,-13.1%,-14.2%,-35.2%,-17.6%,6.3%
O=C(O)c1ccc(CI)cc1,-9.6%,-11.9%,6%,9%,15.2%,-16.9%
O=C(Nc1c(O)[nH]c(=S)[nH]c1=O)c1ccco1,-24.1%,-4.8%,-10.8%,-4.35%,-13.2%,-16%
Nc1cc(S(=O)(=O)F)cc(Cl)c1O,25.2%,-3.55%,14.9%,-61.2%,23.2%,24.6%
O=[N+]([O-])/C=C\c1c[nH]c2ccc(OCc3ccccc3)cc12,52.5%,30.8%,53.4%,45.4%,55.5%,40.9%
